Source: PubChem BioAssay (Tox21)
Where “and” joins values, the source holds several entries; their conditions need not be identical. Identical values can stand only once. A number with no mark means an inactive call. Inconclusive results are not listed. Entries that show only a call come without a potency. Calls of active or inactive are those of the source. The call rests on the fitted dose curve.

Assays:
[1] = target: Acetylcholinesterase (Homo sapiens) (UniProt P22303); assay: Acetylcholinesterase (AChE) small molecule antagonists: colormetric cell-based qHTS assay (AID 1347395); further: nearly all actives have a fitted effect of over 30% in size
Method in brief: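 SH-SY5Y cells, plated overnight at 37 C, were exposed to compounds for 30 min at 37 C and 5% CO2. Acetylthiocholine plus DTNB was then added, and thiocholine from endogenous AChE was quantified colorimetrically after 90 min at 37 C.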

[2] = target: Acetylcholinesterase (Homo sapiens) (UniProt P22303); assay: Acetylcholinesterase (AChE) small molecule antagonists: enzyme-based qHTS assay (AID 1347397); conditions: Potency: AChE enzyme activity inhibition; outcome: AChE enzyme activity inhibition; further: nearly all actives have a fitted effect of over 55% in size
Method in brief: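 rhAChE 50 mU/mL (dispensed) + cpd or DMSO, 30 min RT; add DTNB/acetylthiocholine cocktail, 10 min RT; colorimetric thiocholine readout. qHTS, 1536-well format.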

[3] = target: Acetylcholinesterase (Homo sapiens) (UniProt P22303); assay: Acetylcholinesterase (AChE) small molecule antagonists: fluorescence cell-based qHTS assay (AID 1347398); conditions: Potency: AChE activity; outcome: AChE activity; further: nearly all actives have a fitted effect of over 50% in size
Method in brief: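 Read-out is Thiolite Green fluorescence at Ex/Em = 490/520 nm, formed by reaction with thiocholine released when cellular AChE in SH-SY5Y cells hydrolyzes acetylthiocholine. Compounds were preincubated 30 min at 37 C before substrate.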
Potency means the concentration at half of the fitted maximal effect.

Chain of Acetylcholinesterase (Homo sapiens) (P22303 whole entry, looked up): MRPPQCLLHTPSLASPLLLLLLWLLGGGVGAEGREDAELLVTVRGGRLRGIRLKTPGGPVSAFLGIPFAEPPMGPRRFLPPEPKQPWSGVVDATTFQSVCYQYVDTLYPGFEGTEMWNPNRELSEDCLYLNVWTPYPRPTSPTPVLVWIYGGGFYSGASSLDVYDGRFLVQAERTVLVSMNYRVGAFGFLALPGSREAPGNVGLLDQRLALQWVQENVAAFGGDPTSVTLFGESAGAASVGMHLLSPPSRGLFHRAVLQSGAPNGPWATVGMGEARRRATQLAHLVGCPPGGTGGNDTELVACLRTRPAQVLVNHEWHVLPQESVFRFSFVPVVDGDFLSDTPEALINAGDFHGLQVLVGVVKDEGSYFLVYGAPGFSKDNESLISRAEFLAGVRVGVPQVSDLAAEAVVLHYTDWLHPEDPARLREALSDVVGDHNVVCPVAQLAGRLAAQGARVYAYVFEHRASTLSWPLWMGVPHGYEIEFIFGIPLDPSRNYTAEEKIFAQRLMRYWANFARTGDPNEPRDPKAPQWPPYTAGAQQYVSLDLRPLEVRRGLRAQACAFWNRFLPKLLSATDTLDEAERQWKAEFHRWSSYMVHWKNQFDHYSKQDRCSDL

| Compound | Potency [1] | Potency [2] | Potency [3] | activity, negative = inhibition [1] | activity change, negative = inhibition [2] | activity change, negative = inhibition [3] |
| --- | --- | --- | --- | --- | --- | --- |
| Nc1ccc(S(=O)(=O)O)cc1 | inactive | inactive | inactive | – | – | – |
| CCCC(=O)OCOC(=O)C1=C(C)NC(C)=C(C(=O)OC)C1c1cccc(Cl)c1Cl (configuration not stated) | inactive | inactive | inactive | – | – | – |
| CN(C)c1ccc(C(=C2C=CC(=[N+](C)C)C=C2)c2ccc(N(C)C)cc2)cc1 | 70.6 µM (active) | 25.1 µM (active) and 35.6 µM (active) and 30.9 µM (active) | 19.9 µM (active) and 44.8 µM (active) and 15.5 µM (active) | – | – | – |
| CC1(C)[C@H](C(=O)O)N2C(=O)C[C@H]2S1(=O)=O | inactive | inactive | inactive | – | – | – |
| CSc1cnccn1 | inactive | inactive | inactive | – | – | – |
| C[C@]12CC[C@@H]3c4ccc(O)cc4C[C@@H](CCCCCCCCCS(=O)CCCC(F)(F)C(F)(F)F)[C@H]3[C@@H]1CC[C@@H]2O (some centres not stated) | inactive | inactive | inactive | – | – | – |
| CC1(C)NC(=O)NC1=O | inactive | inactive | inactive | – | – | – |
| C[C@@H]1CN(c2c(F)c(N)c3c(=O)c(C(=O)O)cn(C4CC4)c3c2F)C[C@H](C)N1 | – | – | – | 1.94% [at 23.6 µM] | -2.1% [at 23.6 µM] | -0.604% [at 23.8 µM] |
| CC(O)COc1ccccc1 (configuration not stated) | inactive | inactive | inactive | – | – | – |
| CC(C)NCC(O)COc1ccc(CC(N)=O)cc1 (configuration not stated) | inactive | inactive | inactive | – | – | – |
| CS(=O)(=O)c1ccc([C@@H](O)[C@@H](CO)NC(=O)C(Cl)Cl)cc1 | inactive | inactive | inactive | – | – | – |
| CCc1ccc(C(c2ccc(CC)cc2)C(Cl)Cl)cc1 | inactive | inactive | inactive | – | – | – |
| C[N+]1(C)CCC(OC(=O)C(O)(c2ccccc2)C2CCCC2)C1 (configuration not stated) | inactive | inactive | inactive | – | – | – |
| CC(C)(C)c1ccc(C(O)CCCN2CCC(C(O)(c3ccccc3)c3ccccc3)CC2)cc1 (configuration not stated) | inactive | inactive | inactive | – | – | – |
| C=C(C)C(=O)OCc1ccccc1 | inactive | inactive | inactive | – | – | – |
| CCCCCCCCCO | inactive | inactive | inactive | – | – | – |
| CCCOC(=O)CC | inactive | inactive | inactive | – | – | – |

| Compound | Potency [1] | Potency [2] | Potency [3] | activity, negative = inhibition [1] | activity change, negative = inhibition [2] | activity change, negative = inhibition [3] |
| --- | --- | --- | --- | --- | --- | --- |
| COC(=O)c1cccc(C(=O)OC)c1 | inactive | inactive | inactive | – | – | – |
| CCNc1cc(O)ccc1C | inactive | inactive | inactive | – | – | – |
| CCCC(CC)c1ccccc1 (configuration not stated) | inactive | inactive | inactive | – | – | – |
| O=C(Nc1ccccc1)Nc1ccccc1 | inactive | inactive | inactive | – | – | – |
| Cc1c(-c2cccnc2)c2ccccc2n1CCCCC(=O)O | inactive | inactive | inactive | – | – | – |
| CCCCCCCCCCCCCCC(=O)O | inactive | inactive | inactive | – | – | – |
| CN(C)CCCN1c2ccccc2Sc2ccc(C(F)(F)F)cc21 | inactive | inactive | inactive | – | – | – |
| Nc1ccn([C@@H]2O[C@H](CO)[C@@H](O)C2O)c(=O)n1 (some centres not stated) | inactive | inactive | inactive | – | – | – |
| CC(=O)Nc1ccc(S(=O)(=O)Nc2ccc([N+](=O)[O-])cc2)cc1 | inactive | inactive | inactive | – | – | – |
| Oc1ccc(Cl)c2cccnc12 | inactive | inactive | inactive | – | – | – |
| O=[N+]([O-])c1ccc(O)cc1C(F)(F)F | inactive | inactive | inactive | – | – | – |
| CC(C(=O)O)c1cccc(C(=O)c2ccccc2)c1 (configuration not stated) | inactive | inactive | inactive | – | – | – |
| Cc1cccc(Oc2ccccc2)c1 | inactive | inactive | inactive | – | – | – |
| C=C(C)C(=O)O | inactive | inactive | inactive | – | – | – |
| O=C1CN(/N=C/c2ccc([N+](=O)[O-])o2)C(=O)N1 | inactive | inactive | inactive | – | – | – |
| CS(=O)(=O)c1ccc([C@@H](O)[C@@H](CF)NC(=O)C(Cl)Cl)cc1 | inactive | inactive | inactive | – | – | – |
| C/C(CC(C)C)=N\O | inactive | inactive | inactive | – | – | – |
